Here are results for 7 compounds from PubChem BioAssay (Tox21).

Unmarked numbers belong to inactive results. Inconclusive results are not listed. Calls of active or inactive are those of the source. Unless noted, calls follow the shape of the dose curve; as a rule, active = well fitted curve in the direction sought with a large enough effect in the repeat runs; inconclusive = weak or mixed curves; inactive = no such curve, though single readings can be large; an effect the other way counts as inactive or inconclusive.

Test [1] in a line: A CellTox Green Cytotoxicity Assay to monitor cytotoxicity in HEK293 cells - 32 hour (AID 1224881). Also: nearly all actives have a fitted effect of over 40% in size. The gist of the method:
(§1)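 Cells (HEK293, 600/well) and dye reagent are dispensed together. After 5 h at 37 C, 23 nL compound is pinned in. Plates stay at 37 C for 40 h with fluorescence read at 0h, 8h, 16h, 24h, 32h and 40h.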

The nature of test [2]: A CellTox Green Cytotoxicity Assay to monitor cytotoxicity in HepG2 cells - 0 hour (AID 1224882). Also: nearly all actives have a fitted effect of over 35% in size. The gist of the method: (§2)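 Cells and non-lytic dye reagent are dispensed together (600 HepG2 cells/well) and incubated 5 h before DMSO compound transfer. Kinetic fluorescence is then recorded in the same wells during 40 h at 37 C.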
Test [3] in a line: A CellTox Green Cytotoxicity Assay to monitor cytotoxicity in HepG2 cells - 32 hour (AID 1224883). Also: nearly all actives have a fitted effect of over 50% in size. The gist of the method:
as §2

A short description of test [4]: A CellTox Green Cytotoxicity Assay to monitor cytotoxicity in HEK293 cells - 8 hour (AID 1224884). Also: nearly all actives have a fitted effect of over 35% in size. The gist of the method:
as §1

Test [5] can be described thus: qHTS RealTime-Glo MT Cell Viability Assay in HepG2 cells - 16 hour (AID 1224885). Also: nearly all actives have a fitted effect of over 50% in size. The gist of the method: (§3)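 HepG2 cells were seeded at 600 cells/well together with NanoLuc luciferase and a cell-permeant prosubstrate, preincubated 5 h at 37 C/5% CO2, then pin-dosed with compounds in DMSO. Nonlytic luminescence from viable cells was read at each time point.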
On the technique in general: qHTS replaces the single test concentration by a dilution series.

A short description of test [6]: qHTS RealTime-Glo MT Cell Viability Assay in HEK293 cells - 24 hour (AID 1224886). Also: top concentration of the series differs between compounds; nearly all actives have a fitted effect of over 50% in size. The gist of the method:
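HEK293 cells were seeded at 600 cells/well together with NanoLuc luciferase and cell-permeant prosubstrate, preincubated 5 h at 37 C/5% CO2, then given compound in DMSO by pintool. Luminescence from viable-cell prosubstrate reduction was read repeatedly over 40 h.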

Test [7] is described as follows: qHTS RealTime-Glo MT Cell Viability Assay in HEK293 cells - 8 hour (AID 1224887). Also: top concentration of the series differs between compounds; nearly all actives have a fitted effect of over 50% in size. The gist of the method: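 Real-time viability in HEK293: signal arises when living cells convert a prosubstrate for NanoLuc in the medium, so luminescence tracks viable cell number. Compound (23 nL, DMSO) added 5 h post-seeding; kinetic reads at 0–40 h, 37 C.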
Test [8] can be described thus: qHTS RealTime-Glo MT Cell Viability Assay in HepG2 cells - 0 hour (AID 1224889). Also: nearly all actives have a fitted effect of over 50% in size. The gist of the method:
as §3

A short description of test [9]: A CellTox Green Cytotoxicity Assay to monitor cytotoxicity in HepG2 cells - 8 hour (AID 1224890). Also: nearly all actives have a fitted effect of over 45% in size. The gist of the method:
as §2

Test [10] is described as follows: qHTS assay to identify small molecule antagonists of the estrogen receptor alpha (ER-alpha) signaling pathway using the BG1 cell line in the presence of 0.1 nM 17-beta-estradiol - cell viability counter screen (AID 1259241). Also: nearly all actives have a fitted effect of over 40% in size. The gist of the method: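 VM7Luc4E2 cells (endogenous full-length ER-alpha, 4xERE-luciferase), cultured 5 days in charcoal-stripped serum, exposed to compounds with 0.1 nM 17beta-estradiol (final) for 22 hr at 37C. Viability read in same wells as live-cell protease fluorescence after 30 min.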

Test [11] in a line: qHTS assay to identify small molecule antagonists of the androgen receptor (AR) signaling pathway using the MDA cell line in the presence of 0.5 nM R1881 - cell viability counter screen (AID 1259242). Also: nearly all actives have a fitted effect of over 45% in size. The gist of the method: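 Steps: plate MDA-kb2 cells, rest 5 hr at 37C without CO2; pin in compounds in DMSO; add R1881 to 0.5 nM final; incubate 16 hr; add CellTiter-Fluor, 30 min; read fluorescence.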

The target of test [12] is Androgen receptor (Homo sapiens) (UniProt P10275). As to the kind of experiment: qHTS assay to identify small molecule antagonists of the androgen receptor (AR) signaling pathway using the MDA cell line in the presence of 0.5 nM R1881 (AID 1259243). Also: nearly all actives have a fitted effect of over 50% in size. The gist of the method:
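Stably transfected MDA-kb2 cells express luciferase from an MMTV promoter bearing both AR and GR response elements. Compounds plus 0.5 nM R1881 (final) were incubated 16 hr at 37C without CO2, then luminescence measured.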

The target in test [13] is Estrogen receptor (Homo sapiens) (UniProt P03372). Put plainly: qHTS assay to identify small molecule antagonists of the estrogen receptor alpha (ER-alpha) signaling pathway using the BG1 cell line in the presence of 0.1 nM 17-beta-estradiol (AID 1259244). Also: nearly all actives have a fitted effect of over 50% in size. The gist of the method: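 Antagonist mode: compounds in DMSO are pinned onto VM7Luc4E2 reporter cells, 0.1 nM final 17beta-estradiol is added, and after 22 h at 37C luciferase luminescence is measured with ONE-Glo.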

The nature of test [14]: qHTS assay to identify small molecule HDAC inhibitors (AID 1259364).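 Also: wild-type HCT-116 cells with endogenous class I/II HDAC activity; top concentration of the series differs between compounds; nearly all actives have a fitted effect of over 45% in size.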 The gist of the method: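 Cells (HCT-116, wild type) are seeded at 1,500 per well, incubated overnight, treated with compound in DMSO for 2 hr, then developed with HDAC-Glo I/II reagent for 30 min at room temperature.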
Test [15] can be described thus: qHTS assay to identify small molecule HDAC inhibitors - cell viability counter screen (AID 1259365). The gist of the method: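 Wild-type HCT-116 cells, 1,500/well, cultured overnight, then compound-treated 2 h at 37 C. Viability measured as ATP luminescence with CellTiter-Glo after 30 min at room temperature.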
Test [16] can be described thus: qHTS assay to identify small molecule agonists of the sonic hedgehog signaling (Shh) pathway - cell viability counter screen (AID 1259366). Also: nearly all actives have a fitted effect of over 50% in size. Also: potency is read from the fitted curve at half-maximal effect. The gist of the method:
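NIH/3T3-derived Gli1-Luc reporter cells, 2,000 per well, received compound after 4 h and were treated about 23 h at 37C. Viability measured in the same wells by CellTiter-Fluor fluorescence after 1 h.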

A short description of test [17]: qHTS assay to identify small molecule antagonists of the sonic hedgehog signaling (Shh) pathway - cell viability counter screen (AID 1259367). Also: nearly all actives have a fitted effect of over 55% in size. Also: potency is read from the fitted curve at half-maximal effect. The gist of the method:
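Cytotoxicity was assessed in parallel with Shh reporter activity by measuring live-cell protease fluorescence (CellTiter-Fluor) in NIH/3T3 cells stably carrying Gli1-Luc, treated with compound under conditioned medium stimulation for 23 hr plus 1 hr reagent incubation.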

Test [18] can be described thus: qHTS assay to identify small molecule agonists of the sonic hedgehog signaling (Shh) pathway (AID 1259368; calls by dose curve;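 also: NIH/3T3-derived 3T3Gli1-Luc cells carrying a stable Gli1-driven firefly luciferase reporter; series mostly up to about 92 µM; nearly all actives have a fitted effect of over 15% in size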). The gist of the method:
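Cells of a mouse NIH/3T3 clone stably expressing luciferase under the Gli1 transcriptional response element are exposed to test chemicals for 24 hr at 37 C. Pathway activation is detected as a rise in luminescence.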

Test [19] can be described thus: qHTS assay to identify small molecule phospholipidosis (PLD) inducers (AID 1259344; active = well fitted curve in the direction sought with a large enough effect; an effect the other way counts as inactive or inconclusive). The gist of the method:
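Cells (HepG2, 900 per well) attach for 4 h, receive LipidTOX Red and compound together, incubate 24 h at 37 C, are fixed 30 min with paraformaldehyde/Hoechst, then imaged at one site per well.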

Sequence of Estrogen receptor (Homo sapiens) (P03372 whole entry, looked up): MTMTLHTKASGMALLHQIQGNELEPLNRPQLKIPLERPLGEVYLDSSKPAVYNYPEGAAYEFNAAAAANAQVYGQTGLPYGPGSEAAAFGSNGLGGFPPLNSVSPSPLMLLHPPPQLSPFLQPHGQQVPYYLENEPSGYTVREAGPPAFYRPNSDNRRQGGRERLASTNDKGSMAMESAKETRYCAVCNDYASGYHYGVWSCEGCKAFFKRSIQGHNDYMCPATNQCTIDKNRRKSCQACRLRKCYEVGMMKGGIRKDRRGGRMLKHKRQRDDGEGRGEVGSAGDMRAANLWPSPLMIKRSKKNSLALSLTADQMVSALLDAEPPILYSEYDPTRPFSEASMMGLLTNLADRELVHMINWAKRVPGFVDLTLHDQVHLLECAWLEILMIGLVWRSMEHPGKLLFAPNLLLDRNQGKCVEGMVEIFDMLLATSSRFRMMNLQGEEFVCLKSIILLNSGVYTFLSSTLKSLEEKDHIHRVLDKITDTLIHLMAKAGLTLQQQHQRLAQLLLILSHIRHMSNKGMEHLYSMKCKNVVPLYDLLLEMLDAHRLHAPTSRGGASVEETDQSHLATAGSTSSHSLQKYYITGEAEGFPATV
Sequence of Androgen receptor (Homo sapiens) (P10275 whole entry, looked up): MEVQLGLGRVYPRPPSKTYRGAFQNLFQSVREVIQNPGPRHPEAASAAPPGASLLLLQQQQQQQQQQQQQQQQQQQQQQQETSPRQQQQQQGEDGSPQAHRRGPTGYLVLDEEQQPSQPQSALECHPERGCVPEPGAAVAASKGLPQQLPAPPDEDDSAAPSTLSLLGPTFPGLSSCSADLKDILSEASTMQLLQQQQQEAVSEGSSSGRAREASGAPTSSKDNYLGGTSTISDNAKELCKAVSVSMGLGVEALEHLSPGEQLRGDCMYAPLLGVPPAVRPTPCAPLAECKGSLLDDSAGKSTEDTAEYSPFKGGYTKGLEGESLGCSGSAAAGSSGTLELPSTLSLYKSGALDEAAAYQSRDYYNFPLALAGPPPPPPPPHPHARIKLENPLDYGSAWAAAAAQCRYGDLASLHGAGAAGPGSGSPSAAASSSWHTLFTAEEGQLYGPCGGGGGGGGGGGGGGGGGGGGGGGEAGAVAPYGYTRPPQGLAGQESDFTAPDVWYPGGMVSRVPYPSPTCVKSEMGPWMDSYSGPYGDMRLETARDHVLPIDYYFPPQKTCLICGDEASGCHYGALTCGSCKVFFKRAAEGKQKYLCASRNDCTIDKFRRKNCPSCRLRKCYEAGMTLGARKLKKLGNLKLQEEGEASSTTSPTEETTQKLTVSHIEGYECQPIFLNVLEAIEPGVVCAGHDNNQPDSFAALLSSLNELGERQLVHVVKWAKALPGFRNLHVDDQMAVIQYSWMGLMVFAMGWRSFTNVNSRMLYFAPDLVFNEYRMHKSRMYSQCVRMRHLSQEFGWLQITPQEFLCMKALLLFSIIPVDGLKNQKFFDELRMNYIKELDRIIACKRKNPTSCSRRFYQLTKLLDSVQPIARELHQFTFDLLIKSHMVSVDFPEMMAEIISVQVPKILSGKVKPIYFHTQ

For `CN(C1CCCCC1)C1CCCCC1`, the Potency result in [1], in [2], in test [3], in test [4], in [5] and in [6] was “inactive” each time. The Potency result in [7], in [9], in test [10], in test [11], in test [12] and in test [13] was “inactive” each time. The Potency result in test [14], in [15], in test [16], in test [17] and in test [18] was “inactive” each time. The outcome in test [8] was inactive.
With `OCCSSCCO`, the Potency result in [1], in test [2], in test [3], in test [4], in test [5] and in [6] was “inactive” in each case. Besides, the Potency result in test [7], in [9], in test [10], in test [11], in test [14] and in [15] was “inactive” throughout. Further, the Potency result in test [16], in [17] and in [18] was “inactive” each time. In addition, the result in test [8] was inactive.
Turning to `CC(C)(C)NCC(O)c1ccccc1Cl` (stereo not drawn), the Potency result in [1], in test [2], in test [3], in test [4], in test [5] and in test [6] was “inactive” throughout. Moreover, the Potency entry in test [7], in test [9], in [10], in test [11], in [13] and in test [14] was “inactive” in each case. Also, the Potency entry in [15], in [16], in [17] and in test [18] was “inactive” in each case. Besides, the call in test [8] and in test [19] was inactive.
In the case of `CCCSP(=S)(OCC)Oc1ccc(SC)cc1` (stereo not drawn), the Potency result in [1], in test [2], in [3], in test [4], in test [5] and in test [6] was “inactive” throughout. For the same compound, the Potency entry in [7], in test [9], in test [10], in test [11], in test [13] and in test [14] was “inactive” each time. The Potency result in test [16], in test [17] and in test [18] was “inactive” throughout. In test [8], the compound was classed as inactive.
Turning to `CC(C)(C)NCC(O)c1cc(Cl)c(N)c(C(F)(F)F)c1` (stereo not drawn), the Potency result in test [1], in test [2], in test [3], in test [4], in test [5] and in test [6] was “inactive” each time. For the same compound, the Potency result in test [7], in [9], in test [11], in [12], in [14] and in test [15] was “inactive” each time. Also, the Potency entry in [18] was “inactive”. Moreover, the compound was classed as inactive in test [8] and in test [19]. The figures for the Potency in test [16] and in test [17] were 7.5 µM (active) and 9.44 µM (active), respectively.
Turning to `CC[N+]1(CCOC(=O)C(O)(c2ccccc2)c2ccccc2)CCCCC1`, the Potency result in test [1], in test [2], in test [3], in [4], in [5] and in [6] was “inactive” throughout. Also, the Potency result in test [7], in test [9], in test [10], in test [11], in test [13] and in test [14] was “inactive” throughout. Moreover, the Potency result in test [15], in test [16], in [17] and in [18] was “inactive” in each case. For the same compound, the compound was classed as inactive in test [8] and in [19].
As to `O=S(=O)(c1ccccc1)c1ccccc1`, the Potency entry in [1], in test [2], in [3], in [4], in [5] and in test [6] was “inactive” each time. For the same compound, the Potency result in test [7], in test [9], in [10], in test [11], in [14] and in [16] was “inactive” each time. The Potency result in [17] and in test [18] was “inactive” in each case. Also, the compound was called inactive in test [8].
